Bioassay records (PubChem)
Compounds with a hit are over-represented: about 13% of the library has one in this group of screens.
USP28 inh: human USP28 deubiquitinase inhibition; 47,000 compounds, 3% hits; purified USP28, Ub-rhodamine cleavage fluorescence, 30 min; inhibition, % at 25 µM
OTUD3 inh: inhibitors of human OTUD3 deubiquitinase; 47,000 compounds, 0.7% hits; purified OTUD3, Ub-rhodamine fluorescence, 2 h; inhibition, % at 25 µM; Q5T2D3
USP10 block: blocks human USP10 ubiquitin-rhodamine cleavage. purified USP10, Ub-rhodamine fluorescence, 60 min. inhibition, % at 20 µM. 47,000 compounds, 1.1% hits. AID 1645856
USP17 inh: blocks human USP17 ubiquitin-rhodamine cleavage. A8MUK1. AID 1645855. 47,000 compounds, 6.5% hits. purified USP17, Ub-rhodamine cleavage fluorescence, 3 h. inhibition, % at 50 µM
USP30 block: human USP30 deubiquitinase inhibition; Q70CQ3; purified USP30, Ub-rhodamine cleavage fluorescence; inhibition, % at 25 µM; 47,000 compounds, 5.3% hits; AID 1645860
USP8 block: human USP8 deubiquitinase inhibition. purified USP8, Ub-rhodamine cleavage fluorescence, 30 min. AID 1645853. 47,000 compounds, 4.2% hits. P40818. inhibition, % at 20 µM
* hit, by the source's call; . = no result given. No stated cut-off is given here; in the data, active means inhibition above about 30%; inactive means the rest.

SMILES	USP28 inh	OTUD3 inh	USP10 block	USP17 inh	USP30 block	USP8 block
COc1c2c(cc3cc(O)c4c(=O)cc(C)oc4c13)CCC2=O	27	28	-3	60*	-6	0
N#Cc1ccc(COc2ncnc3scc(-c4ccccc4)c23)cc1	35*	0	-4	-9	10	10
Cc1ccc2c(COC(=O)c3ccc4ccccc4c3)cc(=O)oc2c1	-4	-7	5	-4	-5	11
O=C(N[C@H]1C[C@@H]2C[C@H]1N(S(=O)(=O)c1cccc3cccnc13)C2)c1ccccc1	-36	-40	-7	-50	-137	-18
O=C(NCCc1ccccc1)c1ccc2c(=O)n(CCC3=CCCCC3)c(=O)[nH]c2c1	0	3	24	-9	0	0
CCOC(=O)c1ccc(-n2c(CN3CCN(c4cc(C)ccc4C)CC3)nc3ccc([N+](=O)[O-])cc3c2=O)cc1	12	14	6	12	30*	20
CC(=O)Nc1cc(NC(=O)CSc2nnc(-c3ccco3)c(-c3ccco3)n2)ccc1C	3	14	-3	46*	-103	73*
CCc1nc(Sc2ccc3ccccc3c2)c2oc3ccccc3c2n1	5	12	5	51*	52*	-1
O=C(CSc1n[nH]c(-c2cc(Br)ccc2O)n1)NCCc1ccccc1	25	11	17	38*	11	81*
COc1cccc(C(=O)Nc2nc3ccc(S(=O)(=O)N4CCOCC4)cc3s2)c1OC	.	-3	0	47*	.	7
CCNC(=O)n1ccc(-c2c(C)nc3cc(C)ccn23)n1	0	1	0	3	-37	1
CCc1cc2cc3c(cc2nc1SCC(=O)N1CC(=O)Nc2ccccc21)OCO3	8	15	-5	35*	-18	9
CCN1CCn2c(-c3cnn(C)c3)cnc2C12CCN(C(=O)c1ccc(OC)cc1)CC2	-9	0	-1	-13	-16	-37
Cc1cc2nc(NCc3cccnc3)c3ccccc3n2n1	-4	-5	2	-1	-1	-20
O=C(Nc1ccc(-n2cccc2)c(Cl)c1)c1cccc([N+](=O)[O-])c1	-31	-6	9	27	-65	-2
CC1=C(C(=O)N2CCOCC2)C(c2cccs2)n2c(nc3ccccc32)N1 (centres undefined)	-18	-17	0	-15	-71	-19
CCc1c(C)nc2c(-c3ccccc3)c(Cc3ccccc3)[nH]n2c1=O	12	22	16	17	27	62*
CCOc1ccc(NC(=O)CSc2nc3n[nH]c(C)c3c(=N)n2-c2ccc(OC)cc2)cc1	11	1	1	9	52*	3
CC(=O)c1cccc(S(=O)(=O)N2CCC(C(=O)Oc3ccc(-c4nnco4)cc3)CC2)c1	29	20	10	28	23	39*
O=C(Cn1cc(C(=O)c2ccccc2)c(=O)c2cc3c(cc21)OCCO3)Nc1ccc2c(c1)OCO2	5	-7	9	-1	-30	16
O[C@H]1[C@H](NCc2ccccc2)[C@@H](c2ccccc2)C[C@H]1O	-4	-5	-2	-27	-23	-2
CC(C(=O)Nc1cc(Cl)ccc1Cl)N1CCN(c2ccccc2O)CC1 (centres undefined)	4	1	3	9	6	27
CC(C)C1Cc2c(sc3nc(SCc4c(Cl)cccc4Cl)nc(N)c23)CO1 (centres undefined)	-8	-10	0	12	-23	0
CC1C(=O)N2CCCc3cc(NC(=O)c4ccc(F)cc4)cc1c32 (centres undefined)	16	8	-7	13	-7	18
Cc1ccc(Sc2ccc(C#N)cc2NC(=O)c2ccccc2C)cc1	2	8	-2	-4	41*	6
SMILES	USP28 inh	OTUD3 inh	USP10 block	USP17 inh	USP30 block	USP8 block
Cc1cc(C)c2cc(CN(C(=O)Nc3cccc(Cl)c3)C3CCCC3)c(=O)[nH]c2c1	7	12	-1	3	17	4
COc1cccc(O[C@@H]2C[C@@H](NC(=O)c3cnco3)[C@H](N3CCCC3)[C@H]2O)c1	8	8	-1	.	-19	6
O=C(NCc1ccccc1F)C1(Cc2ccccc2-c2cccnc2)CCOCC1	-29	-17	-2	-27	-72	-12
COc1ccccc1NC(=O)C1CC(=O)Nc2nc(SCc3ccccc3)nn21 (centres undefined)	4	9	8	16	20	5
O=C(COC(=O)c1nn(-c2ccccc2)c(=O)c2ccccc12)c1ccc2c(c1)OCCO2	-11	-12	-8	-6	-12	-17
O=C(CCCCn1c(=O)c2ccccc2n(Cc2ccccc2F)c1=O)NCCc1ccccc1	3	1	11	56*	0	17
Cc1ccc(Cn2cc(C(=O)Nc3ccccc3C(N)=O)ccc2=O)cc1	17	22	22	29	24	54*
O=S(=O)(NCc1cnc(C2CCCCO2)nc1)c1cccc(F)c1 (centres undefined)	14	11	2	9	26	0
O=C(Nc1ccncc1)c1ncoc1-c1cccc(Cl)c1	2	4	1	7	66*	6
CCC(=O)Nc1cccnc1-c1ccc(C(=O)Nc2ccc3c(c2)OCO3)cc1	40*	5	13	.	5	75*
COc1ccc(NC(=O)Cn2c(=O)n(CCCCC(=O)NCc3ccco3)c(=O)c3ccccc32)cc1Cl	-4	6	59*	-18	-6	1
O=C(c1ccccc1F)N1CCN(c2nc(-c3ccc(Cl)cc3)no2)CC1	9	-1	3	-6	44*	-1
Cc1ccc(N2CCCn3c2nc2c3c(=O)n(CCc3ccccc3)c(=O)n2C)cc1	8	4	3	11	31*	-9
O=C(Nc1ccc(-c2cn3ccccc3n2)cc1)C1C=C2C=C(Br)C=CC2OC1=O (centres undefined)	52*	43*	5	25	49*	5
COc1cc(O)c2c(O)c3c(cc2c1)C[C@@]1(O)CC(=O)C(C(N)=O)=C(O)[C@@]1(O)C3=O	41*	46*	11	30*	-120	-9
O=C(Nc1nnc2n1CCCS2)c1ccc(Cl)cc1	16	-5	-1	-30	2	-163
O=C(Cc1csc(-c2ccccc2)n1)Nc1ccc2c(c1)OCO2	3	-6	0	25	-31	30
COc1ccc(NC(=O)CCC(=O)N(c2ccccc2)c2ccccc2)c(OC)c1	1	7	-1	2	15	16
